# Source: PubChem
# USP10 inh: inhibitors of human USP10 deubiquitinase | purified USP10, Ub-rhodamine fluorescence, 60 min | inhibition, % at 20 µM | hit rate 1.1% among 47,000 | AID 1645856, 2021
# USP17 block: inhibitors of human USP17 deubiquitinase | purified USP17, Ub-rhodamine cleavage fluorescence, 3 h | hit rate 6.5% among 47,000 | Ubiquitin carboxyl-terminal hydrolase 17-like protein 5 (Homo sapiens), A8MUK1 | inhibition, % at 50 µM | AID 1645855, 2021
# USP30 block: inhibitors of human USP30 deubiquitinase; hit rate 5.3% among 47,000; purified USP30, Ub-rhodamine cleavage fluorescence; inhibition, % at 25 µM; Ubiquitin carboxyl-terminal hydrolase 30 (Homo sapiens), Q70CQ3; AID 1645860, 2021
# USP7 inh: inhibitors of human USP7 deubiquitinase; AID 1645854, 2021; purified USP7, Ub-rhodamine cleavage fluorescence; hit rate 0.3% among 47,000; inhibition, % at 20 µM; Ubiquitin carboxyl-terminal hydrolase 7 (Homo sapiens), Q93009
# USP8 inh: inhibitors of human USP8 deubiquitinase. AID 1645853, 2021. hit rate 4.2% among 47,000. purified USP8, Ub-rhodamine cleavage fluorescence, 30 min. Ubiquitin carboxyl-terminal hydrolase 8 (Homo sapiens), P40818. inhibition, % at 20 µM
# Target sequence (P40818 whole entry, looked up): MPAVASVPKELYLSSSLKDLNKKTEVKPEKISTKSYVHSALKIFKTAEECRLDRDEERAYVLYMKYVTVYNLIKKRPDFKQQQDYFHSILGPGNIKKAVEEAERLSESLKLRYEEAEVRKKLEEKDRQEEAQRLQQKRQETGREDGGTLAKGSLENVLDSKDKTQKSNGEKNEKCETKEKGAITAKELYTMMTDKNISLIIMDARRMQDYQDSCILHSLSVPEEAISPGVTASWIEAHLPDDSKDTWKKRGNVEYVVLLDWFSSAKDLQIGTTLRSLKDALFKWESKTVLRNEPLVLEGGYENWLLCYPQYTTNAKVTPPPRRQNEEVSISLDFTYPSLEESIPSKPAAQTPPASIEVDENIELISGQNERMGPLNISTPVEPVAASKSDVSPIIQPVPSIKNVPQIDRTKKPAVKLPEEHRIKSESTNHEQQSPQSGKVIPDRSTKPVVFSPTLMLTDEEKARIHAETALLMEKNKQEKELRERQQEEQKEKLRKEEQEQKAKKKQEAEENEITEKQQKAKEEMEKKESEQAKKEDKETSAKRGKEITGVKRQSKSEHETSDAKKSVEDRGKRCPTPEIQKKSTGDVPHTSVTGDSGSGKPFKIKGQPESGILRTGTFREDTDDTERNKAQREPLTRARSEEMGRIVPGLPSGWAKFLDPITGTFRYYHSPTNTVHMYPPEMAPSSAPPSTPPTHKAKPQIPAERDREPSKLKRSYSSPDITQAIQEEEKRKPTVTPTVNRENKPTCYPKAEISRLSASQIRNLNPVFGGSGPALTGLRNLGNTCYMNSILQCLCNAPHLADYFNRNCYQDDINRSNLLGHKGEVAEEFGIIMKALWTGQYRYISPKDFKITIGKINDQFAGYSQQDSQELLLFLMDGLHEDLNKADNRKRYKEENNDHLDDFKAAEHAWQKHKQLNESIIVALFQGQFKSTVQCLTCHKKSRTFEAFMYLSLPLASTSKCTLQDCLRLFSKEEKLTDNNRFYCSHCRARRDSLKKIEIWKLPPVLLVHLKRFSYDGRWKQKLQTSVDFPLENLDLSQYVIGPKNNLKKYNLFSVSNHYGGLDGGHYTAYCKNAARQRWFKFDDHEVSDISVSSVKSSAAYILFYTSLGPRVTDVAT
# USP28 inh: inhibitors of human USP28 deubiquitinase | Ubiquitin carboxyl-terminal hydrolase 28 (Homo sapiens), Q96RU2 | purified USP28, Ub-rhodamine cleavage fluorescence, 30 min | inhibition, % at 25 µM | hit rate 3% among 47,000 | AID 1645857, 2021
# A number is an active result; – = inactive; · = no result given. An excerpt weighted towards active compounds, which were near 13% of everything screened. No stated cut-off is given here; in the data, active means inhibition above about 30%; inactive means the rest.
SMILES,USP10 inh,USP17 block,USP30 block,USP7 inh,USP8 inh,USP28 inh
CCCn1cc2c3c(cccc31)CN(C(=O)C(C)(C)C)CC2,–,–,–,–,–,–
Cc1cccc(C)c1NC(=O)C1(N(Cc2ccco2)C(=O)c2ccccc2F)CCCCC1,–,–,35.8,–,–,–
O=C(CO)c1ccc(O)cc1,–,–,–,–,–,–
CCOc1ccc2nc(C(=O)NCc3ccc4c(c3)OCO4)cn2n1,–,32,41,–,–,–
Cc1ccnc(NS(=O)(=O)c2ccc(NC(=O)c3ccc(S(=O)(=O)N(C)c4ccccc4)cc3)cc2)n1,–,–,–,–,–,–
CCOc1ccccc1CNC(=O)CCCN1C(=O)C(c2ccccc2)Oc2cccnc21 (centres undefined),–,–,–,–,–,–
CCCCCC(=O)N1c2ccccc2NC2=C(C(=O)CC(c3ccco3)C2)C1c1cc(OC)c(OC)c(OC)c1 (centres undefined),–,34,–,–,–,–
Cc1cccc(NC(=O)Cn2cc(C(=O)N3CCOCC3)c(=O)c3ccc(C)nc32)c1,–,–,–,–,34.5,–
COc1cc([C@@H]2c3cc4c(cc3[C@H](O)[C@H]3COC(=O)[C@@H]23)OCO4)cc(OC)c1OC,–,62.8,70.5,–,–,34.8
O=C(/C=C/c1c(F)cccc1Cl)N1CCc2ccccc2C1,–,75,–,–,93,43
CC(C)N(Cc1cc(=O)[nH]c2ccccc12)C(=O)c1ccc(C(C)(C)C)cc1,–,–,–,–,–,33.9
Cc1c2oc3c(C)ccc(C(=O)N[C@@H]4C(=O)N[C@H](C(C)C)C(=O)N5CCC[C@H]5C(=O)N(C)CC(=O)N(C)[C@@H](C(C)C)C(=O)O[C@@H]4C)c3nc-2c(C(=O)N[C@@H]2C(=O)N[C@H](C(C)C)C(=O)N3CCC[C@H]3C(=O)N(C)CC(=O)N(C)[C@@H](C(C)C)C(=O)O[C@@H]2C)c(N)c1=O,–,35,–,–,–,–
Cc1ccc(S(=O)(=O)N2CCCC(c3nc(-c4cccnc4)no3)C2)cc1C (centres undefined),–,–,–,–,–,–
COc1ccccc1-n1ccnc(NC(=O)Nc2cccc(F)c2)c1=O,–,46,–,–,–,–
O=C(Nc1ccccc1F)c1oc(=O)c2ccccc2c1-c1ccccc1,–,–,–,–,–,–
O=S(=O)(NNc1nc2ccccc2nc1C(F)(F)F)c1ccc(Br)cc1,–,–,36.4,–,–,–
COc1cc(O)cc2c1C(=O)O[C@@H](C[C@H]1CCC[C@H](C)O1)C2,–,–,–,–,–,–
Cc1ccc(F)cc1S(=O)(=O)N1CCC2(CC1)CC2c1nc(-c2cccnc2)no1 (centres undefined),–,–,–,–,–,–
CCNc1oc(-c2ccc(S(=O)(=O)N3CCCCC3)cc2)nc1C#N,–,63,–,–,–,–
CCN1CCn2cc(S(=O)(=O)NCc3ccccc3F)cc2C1=O,–,–,–,–,–,–
NCCN1C(=O)C(=O)N2[C@H](CO)[C@@H](O)[C@H](O)[C@H](O)[C@@H]12,–,–,–,–,–,–
O=C(COC(=O)c1ccc2[nH]c3c(c2c1)CCCC3)Nc1ccc2c(c1)OCO2,–,66,42,–,41,–
COc1ccc(NC(=O)C(C)n2c(=O)cc(-c3ccccc3)c3c(C)nn(C)c32)cc1OC (centres undefined),–,–,30.8,–,–,–
O=C(CCCn1c(=O)c2sccc2n(Cc2ccc(F)cc2)c1=O)NCc1ccco1,–,–,–,–,33.0,–
CC(OC(=O)c1ccc2ncsc2c1)C(=O)Nc1ccc2c(c1)OCCO2 (centres undefined),–,–,–,–,–,–
SMILES,USP10 inh,USP17 block,USP30 block,USP7 inh,USP8 inh,USP28 inh
O=C([C@H]1C[C@@H]2CN(S(=O)(=O)C3CC3)C[C@H]1O2)N1CCOCC1,–,–,–,–,–,–
COc1ccc(S(=O)(=O)N2CCCCCC2)cc1C(=O)Nc1ccc2[nH]c(=O)[nH]c2c1,–,30,50,–,–,47
Cc1cccc(C(=O)NCC(=O)N2CCN(c3ccc(Cl)cc3)CC2)c1,–,33,41,–,–,–
Cc1cccc(NC(=O)c2cn(CC(=O)NC3CCCC3)c3nc(C)ccc3c2=O)c1,–,47.7,–,–,–,–
COc1cc(O)c2c(=O)c(-c3ccc(O)cc3)coc2c1,–,73,–,–,35,30
CC(C)c1ccc(S(=O)(=O)N2CCCC(c3nc(-c4cccnc4)no3)C2)cc1 (centres undefined),–,52,82,–,–,–
O=C(c1ccccn1)N(c1ccc(Oc2ccccc2)cc1)c1nc2ccccc2s1,–,–,–,–,–,–
COc1ccc(-n2c(=O)c(CCC(=O)O)nc3ccccc32)cc1,–,50,–,–,–,–
COc1ccc(S(=O)(=O)N2CCC3(CC2)CC3c2nc(-c3cccnc3)no2)c(C)c1 (centres undefined),–,–,36,–,–,–
CCOc1cccc2nnc(NC(=O)Nc3cccc(F)c3)n12,–,–,–,–,–,–
Cc1c(-c2noc(-c3cccnc3)n2)nnn1-c1ccccc1,–,–,–,–,–,–
Cc1nc2nc(CN(C(=O)COc3ccccc3)c3ccccc3)nn2c(C)c1Cl,–,–,36.4,–,–,–
N#Cc1ccccc1CN1C(=O)c2ccccc2S1(=O)=O,–,–,–,–,–,–
CCCCCCCC1OC(=O)Cc2cc(O)c(O)c(O)c21 (centres undefined),82,96,63,75,77,94
Cc1ccc(-c2ncc(NC(=O)COc3ccc(F)cc3)cn2)cc1,–,–,–,–,–,–
O=C(Nc1nc2ccccc2s1)c1cc2ccc3cccnc3c2[nH]1,35.2,58.5,·,–,–,·
COc1cc2c(cc1OC)-c1cc(Oc3ccc4c(c3)OCO4)nc(=O)n1CC2,–,–,–,–,–,–
O=C(COC(=O)c1ccc2c(=O)n3c(nc2c1)CCCCC3)c1ccc(Br)cc1,–,–,–,–,–,–
COc1ccc(CN2CCC(NC(=O)c3ccc(C#N)cc3)C2)cn1 (centres undefined),–,–,–,–,–,–
CCOC(=O)C1(Cc2cc(-c3ccc(F)cc3)no2)CCCN(Cc2cnc(C)n2C)C1 (centres undefined),–,–,36,–,–,–
COc1ccc(C(=O)Nc2cccc(-c3nc4ncccc4o3)c2)cc1,–,–,–,–,–,–
COc1ccc(NC(=O)OC(CN2CCN(c3ccccc3)CC2)C(F)(F)F)cc1 (centres undefined),–,–,–,–,–,–
NC(=O)c1ccc2c(c1)nnn2C1CCCCC1,–,–,–,–,–,–
O=C(CSc1ccc2nnc(CCNS(=O)(=O)c3ccccc3)n2n1)NCc1ccc(F)cc1,–,39,–,–,–,–
O=c1c2cnc3nc(-c4cccnc4)nn3c2ccn1CCc1ccccc1,–,51.0,–,–,–,–
COc1cccc(CN(C)C(=O)CC(c2ccccc2)c2ccccc2)c1,–,·,41,–,–,–
